Paper PMC4336329 (PLoS ONE, 2015)
Screen size: about 310,000 compounds; about 14,000 (4.5%) showed an effect of 50% or more. The effect is printed as a negative number. The sample as a whole holds a higher share of strong results than the screen did.

Molecular target: human ether-à-go-go-related gene (hERG) potassium channel (human, UniProt Q12809)
Assay: primary screen, population patch clamp on CHO cells stably expressing hERG; higher = less effect of the substance
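Note: peak tail current of the secondary pulse compared with the same well before compound.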

Chain of human ether-à-go-go-related gene (hERG) potassium channel (Q12809 whole entry, looked up): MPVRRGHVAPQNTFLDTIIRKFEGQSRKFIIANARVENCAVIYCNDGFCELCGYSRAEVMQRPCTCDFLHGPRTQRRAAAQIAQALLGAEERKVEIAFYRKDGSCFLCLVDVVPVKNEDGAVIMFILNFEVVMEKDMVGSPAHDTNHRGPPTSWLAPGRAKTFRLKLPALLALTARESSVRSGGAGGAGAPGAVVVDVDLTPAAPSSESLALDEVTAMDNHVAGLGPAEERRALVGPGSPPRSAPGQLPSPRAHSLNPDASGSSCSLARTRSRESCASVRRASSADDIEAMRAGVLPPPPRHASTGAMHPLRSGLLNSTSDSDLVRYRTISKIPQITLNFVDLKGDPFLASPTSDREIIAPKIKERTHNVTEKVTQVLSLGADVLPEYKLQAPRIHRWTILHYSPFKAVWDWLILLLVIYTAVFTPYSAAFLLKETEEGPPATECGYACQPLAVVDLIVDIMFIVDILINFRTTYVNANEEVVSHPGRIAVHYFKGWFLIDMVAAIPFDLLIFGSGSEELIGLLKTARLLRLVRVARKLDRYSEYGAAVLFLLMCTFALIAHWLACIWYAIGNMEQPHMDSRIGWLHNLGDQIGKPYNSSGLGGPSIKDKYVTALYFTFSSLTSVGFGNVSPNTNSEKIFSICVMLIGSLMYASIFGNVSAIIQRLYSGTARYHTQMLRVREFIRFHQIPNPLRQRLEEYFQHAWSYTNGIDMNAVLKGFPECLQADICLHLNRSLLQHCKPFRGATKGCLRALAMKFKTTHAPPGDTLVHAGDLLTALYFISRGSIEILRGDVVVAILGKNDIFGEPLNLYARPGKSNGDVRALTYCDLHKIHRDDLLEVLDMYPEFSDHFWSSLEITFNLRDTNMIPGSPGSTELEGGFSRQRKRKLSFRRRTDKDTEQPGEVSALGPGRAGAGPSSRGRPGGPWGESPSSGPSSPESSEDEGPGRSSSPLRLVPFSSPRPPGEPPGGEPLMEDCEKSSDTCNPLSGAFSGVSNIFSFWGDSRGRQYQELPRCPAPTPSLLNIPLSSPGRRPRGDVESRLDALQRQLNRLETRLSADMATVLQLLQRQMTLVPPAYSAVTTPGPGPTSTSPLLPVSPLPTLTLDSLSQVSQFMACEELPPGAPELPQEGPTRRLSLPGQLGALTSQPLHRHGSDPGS

Row | Compound | hERG current change (%, negative = inhibition) at 10uM [%]
1 | Cc1ccc(C(=O)Nc2ccc(C)c(S(=O)(=O)N3CCOCC3)c2)c(C)c1 | -51
2 | COc1ccc(CNC(=O)[C@H](C)NC(=O)N2CCn3c2nc2ccccc23)cc1 | -57.7
3 | CCOc1ccc(N=C2Sc3nc4ccc(C)cc4cc3CN2CCOC)cc1 | 41.4
4 | Cc1cc(C)cc(NC(=O)C(OC(=O)c2ccc(NC(=O)CC#N)cc2)c2ccccc2)c1 (stereo not drawn) | -6.68
5 | Clc1ccc(Cn2c(-c3cccnc3Cl)nc3ccccc32)cc1 | -70.7
6 | O=C(c1cccc2ccccc12)N1CCN=C1SCc1ccc([N+](=O)[O-])cc1 | -10.7
7 | O=C(Nc1ccc(F)cc1F)c1sccc1SCc1cccc(C(F)(F)F)c1 | -4.52
8 | CCN(CC(=O)Nc1cc(Cl)ccc1C)C(=O)CCOc1ccc(C)cc1 | -8.25
9 | CC(C)c1ccc(S(=O)(=O)N2CCC(C(=O)NCC3(N(C)C)CCCCC3)CC2)cc1 | -54.4
10 | NC(=O)c1ccc(NC(=O)CNC(=O)c2sc3ccccc3c2Cl)cc1 | 0.282
11 | CCC(=O)N1CCN(c2ccc(NC(=O)COc3cccc(C)c3C)cc2)CC1 | -12
12 | Cc1cc(C)n2c(Br)c(CSc3nc4ccccc4s3)nc2n1 | -76.7
13 | O=C(c1ccc(-n2cncn2)c([N+](=O)[O-])c1)N1CCN(S(=O)(=O)c2c(F)cccc2F)CC1 | -56.8
14 | CCCC[C@@H]1CNC(=S)N1CCC12CC3CC(CC(C3)C1)C2 | 18.9
15 | O=C(Nc1ccccc1-c1ccccc1)NC1CC2CCCC(C1)N2CCc1ccccc1 (stereo not drawn) | -53.3
16 | C=CCNCCOc1c(C)cc(C)cc1Cl.O=C(O)C(=O)O | -21.2
17 | O=[N+]([O-])c1c(Nc2ccc(O)cc2)cc(Cl)c2nonc12 | -26.1
18 | O=C(NCc1ccc(F)cc1)c1cccc2c1C(=O)N(Cc1cccnc1)C2 | -61.8
19 | CSc1nc(SCC(=O)NCc2ccco2)c2c3c(sc2n1)CN(C)CC3 | -0.986
20 | Nc1nc(CN2CCN(C(=O)c3ccco3)CC2)nc(Nc2cccc(Cl)c2)n1 | -78.6
21 | COc1cccc(-c2cc(C(=O)NC3CC3)c3ccccc3n2)c1 | -51.2
22 | CN1CCN(S(=O)(=O)c2cccc(C(=O)N(C)Cc3cccs3)c2)CC1 | -7.83
23 | O=C(Cc1ccc(Cl)c(Cl)c1)N/N=C/c1cccnc1 | -40

Row | Compound | hERG current change (%, negative = inhibition) at 10uM [%]
24 | CN1CCN(c2nc(Nc3cccc(C(F)(F)F)c3)nc(N3CCOCC3)n2)CC1 | -60
25 | O=C(O)C(NS(=O)(=O)c1cccc2nsnc12)c1ccccc1 (stereo not drawn) | 16.1
26 | O=C(c1ccc(F)cc1)C1CCN(C(=O)c2ccccc2)CC1 | -9.13
27 | O=C(CSc1nc2nccnc2c(=O)n1Cc1cccs1)Nc1ccccc1F | -69.1
28 | NC(=O)C1(S(=O)(=O)c2ccccc2)CCCCC1 | 13.2
29 | CC12CC(NC(=O)N1c1cccc(C(=O)N3CCN(c4ccccc4F)CC3)c1)c1ccccc1O2 (stereo not drawn) | -6.74
30 | Cc1ccc(C(=O)NC2CCSC2=O)cc1 (stereo not drawn) | 7.89
31 | Cc1ccc(-n2c3nc(=O)[nH]c(=O)c-3cc3cc([N+](=O)[O-])ccc32)cc1C | -26.9
32 | Cc1cc(C)c(C(=O)COC(=O)c2nn(C)c(=O)c3ccccc23)cc1C | -30.4
33 | O=C(CN1CCCCCC1)Nc1ccc(Br)cc1 | -32.3
34 | CN(C)CCCNC(=O)CC(c1ccc(F)cc1)c1ccco1 (stereo not drawn) | -37.3
35 | O=C(NC(=S)Nc1nc(-c2ccc([N+](=O)[O-])cc2)cs1)c1ccco1 | 16.5
36 | Cc1cc(C)cc(-n2c3nc4ccccc4nc3c3c(=O)n(Cc4ccco4)cnc32)c1 | 6.26
37 | C=CCn1c(=O)c2c(nc3n2CCCN3CCc2ccccc2)n(C)c1=O | -19.8
38 | COc1ccc(C)cc1S(=O)(=O)NC1CCCCC1C (stereo not drawn) | 5.07
39 | O=S(=O)(Nc1c(O)ccc2ccccc12)c1cccc2ccccc12 | 6.79
40 | CC(OC(=O)CCC(=O)c1cccs1)C(=O)NC1CCCCC1C (stereo not drawn) | -6.24
41 | O=C(CSc1n[nH]c(=O)n1Cc1ccco1)c1ccc2c(c1)OCCO2 | 15
42 | Cc1cc(Nc2c(C#N)c(N)nn2C)ccc1F | 6.99
43 | CC(Oc1cccc(Cl)c1)C(=O)Nc1ccc(S(=O)(=O)NC2=NCCCCC2)cc1 (stereo not drawn) | -22.5
44 | COc1ccc(C2c3c(ncn(CCN4CCOCC4)c3=N)Oc3ccc4ccccc4c32)cc1OC (stereo not drawn) | -16.6
45 | COc1ccc(Nc2c(-c3ccc(C)cc3)nc3cnccn23)cc1 | -24.5
46 | COc1ccc(CCC(=O)Nc2ccc(S(=O)(=O)N3CCCC3)cc2)cc1OC | -11.8

Row | Compound | hERG current change (%, negative = inhibition) at 10uM [%]
47 | COc1ccc(OC)c(COC(=O)c2cc([N+](=O)[O-])ccc2N2CCOCC2)c1 | -18
48 | O=C(Cc1ccccc1)N/N=C/c1cccnc1 | 20.3
49 | COc1ccc(C(C)=O)c2c1OCCO2 | -3.35
50 | COc1ccc(C)cc1NC(=O)C(=O)NNC(=O)c1ccco1 | 17.6
51 | COc1ccc(/C=N/NC(=O)c2ccn[nH]2)cc1COc1ccc(Cl)cc1 | 2.09
52 | CCC(C)[C@H](NC(=O)Nc1ccc(S(N)(=O)=O)cc1)C(=O)OC (stereo partly drawn) | 13.1
53 | O=C(CSc1n[nH]c(=O)n1-c1cccnc1)N1CCOCC1 | 12
54 | NS(=O)(=O)c1ccc(NC(NC(=O)c2cccnc2)C(Cl)(Cl)Cl)cc1 (stereo not drawn) | 6.08
55 | COc1ccc(OC)c(NC(=O)c2cc(S(=O)(=O)N(C)C)ccc2N2CCCC2)c1 | -68.1
56 | CCN(CCO)c1nc(N2CCCCC2)c2cnn(C)c2n1 | 3.12
57 | Cc1c(C)c2cc(Cl)c(OCC(=O)N3C[C@H]4C[C@@H](C3)c3cccc(=O)n3C4)cc2oc1=O | 1.78
58 | NC(=O)CNC(=O)C1CCN(S(=O)(=O)c2ccc(-n3cnnn3)cc2)CC1 | -41.4
59 | CCCCn1c(CCNC(=O)c2cccs2)nc2ccccc21 | -33.2
60 | O=C(NCc1cccs1)c1noc2c1CCCC2 | -2.52
61 | Clc1ncccc1-c1nc2ccccc2n1Cc1ccccc1 | -33.5
62 | COc1ccc(S(=O)(=O)N2CCN(C(c3ccccc3)c3ccccc3)CC2)cc1NC(C)=O | 21.2
63 | Cc1cc(NC(=O)C2CCCN(S(=O)(=O)c3c(C)noc3C)C2)n[nH]1 (stereo not drawn) | -16.1
64 | O=C1C(Cl)=C(N2CCOCC2)C(=O)N1c1ccccc1F | 20.3
65 | O=C(CN1CCN(CC(=O)Nc2ccc(-c3ccccc3)cc2)CC1)Nc1ccc(F)cc1 | -66.2
66 | Cc1ccc(C(=O)N/C(=C\c2ccc3c(c2)OCO3)C(=O)Nc2ccc(C(=O)O)cc2)cc1 | 17.9
67 | CC1CN(c2ccc([N+](=O)[O-])cc2Cl)CCN1S(C)(=O)=O (stereo not drawn) | -47.2
68 | OCC1(Cc2ccc(F)cc2)CCCN(Cc2ccc(F)cc2Cl)C1 (stereo not drawn) | -2.59
69 | COc1ccc(NC(=O)Cn2c(C)cc(=O)c3ccccc32)cc1 | -7.76

Row | Compound | hERG current change (%, negative = inhibition) at 10uM [%]
70 | CC(O)CN1CC(O)=C(c2nc3ccccc3s2)C1=N (stereo not drawn) | 3.89
71 | COc1ccc2[nH]c3c(c2c1)CCNC3=O | 7.33
72 | COc1ccc(C(=O)Nc2ncccc2C)cc1S(=O)(=O)N1CCCc2ccccc21 | 9.01
73 | Cc1n[nH]c(=S)n1-c1cccc(Cl)c1 | 19.7
74 | O=C(Cc1ccc(Cl)cc1Cl)Nc1cccc(S(=O)(=O)Nc2ccccc2F)c1 | -1.71
75 | COc1ccc(Cl)cc1NC(=O)CCN1C(=O)C2C3C=CC(C4CC34)C2C1=O (stereo not drawn) | -24.4
76 | Cc1ccc2nc(NC(=O)CSCC(=O)OCC(=O)c3ccc(Br)cc3)sc2c1 | 16.5
77 | Cc1cccc(C)c1OCc1cc(C(=O)N2CCCCCCC2)no1 | -0.442
78 | OC(COCc1cccs1)CN1CCN(c2cccc(C(F)(F)F)c2)CC1 (stereo not drawn) | -69.6
79 | O=c1[nH]c2ccc(Cl)cc2c(O)c1Cc1ccccc1 | 12.6
80 | O=CNc1ccc(OP(=O)(Oc2ccccc2)Oc2ccccc2)cc1 | -61.7
81 | OC(COc1ccc(CNCc2cccnc2)cc1)CN1CCc2ccccc2C1 (stereo not drawn) | -13.5
82 | Cc1c(Cl)cccc1NC(=S)N1CCN(Cc2ccccc2)CC1 | -3.12
83 | Cc1ccc(NC(=O)c2ccccc2NC(=O)c2cccs2)cc1 | 20.1
84 | CCn1c(CN2CCN(Cc3ccc(C)cc3)C(CCO)C2)nc2ccccc21 (stereo not drawn) | -74.7
85 | CCOc1ccc(CN2CCN(CCCc3ccccc3)CC2CCO)cc1 (stereo not drawn) | -76
86 | COc1ccc(-c2cc(=O)oc3c(C)c(OCC(=O)Nc4cccnc4)ccc23)cc1 | -11.6
87 | O=C(COC(=O)c1cccc(S(=O)(=O)N2CCOCC2)c1)Nc1ccc(Cl)cn1 | -61.1
88 | COc1ccc(C(CC(=O)N2CCN(c3ccccc3)CC2)c2c(OC)cc(OC)c3ccc(=O)oc23)cc1 (stereo not drawn) | 1.88
89 | COc1ccc(NC(=O)c2ccc(-c3ccc([N+](=O)[O-])cc3)o2)cc1OC | -64.9
90 | Cc1ccccc1C(=O)Nc1ccnn1C1CCN(Cc2ccc(CO)o2)CC1 | -1.16
